Assay outcomes from PubChem.
ERK AVP inh = qHTS Assay for Inhibitors of the ERK Signaling Pathway using a Homogeneous Screening Assay; HEK293-V1b, vasopressin-stimulated pERK AlphaScreen; Potency, µM (top dose mostly 57.5 µM), most hits filed as inhibitors; hit rate 0.99% among 72,000; AID 995, 2007; further: nearly all actives have a fitted effect of over 55% in size
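HEK293 cells stably expressing V1b receptor, seeded overnight in 1% FBS, were treated with compounds for 30 min at 37C, then stimulated 5 min with 25 nM vasopressin; phospho-ERK read by AlphaScreen SureFire after lysis.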
HEK293 cAMP ctrl = qHTS Assay for Agonists of the Thyroid Stimulating Hormone Receptor: Activators of Intracellular cAMP Concentrations in Parental HEK 293; parental HEK293 CNG cAMP sensor, membrane potential fluorescence; AID 938, 2007; Potency, µM (series often up to 57.1 µM), hits mostly activators; hit rate 2.5% among 73,000; further: nearly all actives have a fitted effect of over 55% in size
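Parental HEK 293 cells stably expressing a cAMP-gated CNG channel were loaded with membrane potential dye containing 100 uM RO 20-1724 for 60 min. Compound added for 30 min; depolarization read as fluorescence intensity at 590 nm.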
CRE-bla Fsk = Cell signaling CRE-BLA (Fsk stim) | Potency, µM (series often up to 38.2 µM), usual class: activators | AID 662, 2007 | CHO CRE-bla reporter (cAMP response element driving beta-lactamase), forskolin EC10, beta-lactamase ratio | hit rate 2.5% among 71,000; active means well fitted activation curve with a large enough effect in the signal ratio, with a control signal flat, not every such curve was filed as active; inconclusive means small, poorly fitted or top-dose-only effect, or effect the other way, or a change in a side signal; the % refers to the signal ratio
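CRE-bla CHO reporter cells treated with compound titration plus EC10 NKH 477 (water-soluble forskolin), incubated 3 h at 37 °C; CCF4 loading 2 h at room temperature, 460/530 nm emission ratio read, AC50 values derived for positive or negative modulators.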
TSHR agonist = qHTS Assay for Agonists of the Thyroid Stimulating Hormone Receptor. HEK293-CNG-TSHR cells (CNG channel as cAMP sensor), membrane potential dye, cAMP. hit rate 0.48% among 73,000. Potency, µM (top dose mostly 57.1 µM), most hits filed as activators. AID 926, 2007; active means well fitted activation curve with a large enough effect in the main read-out, with a control signal flat, not every such curve was filed as active; inconclusive means small, poorly fitted or top-dose-only effect, or a change in a side signal; inactive means no such curve, though single readings can be large or run the other way; reference of the percent scale not stated here;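 further: the control signal comes from parental cells without the receptor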
Target sequence (P16473 whole entry, looked up): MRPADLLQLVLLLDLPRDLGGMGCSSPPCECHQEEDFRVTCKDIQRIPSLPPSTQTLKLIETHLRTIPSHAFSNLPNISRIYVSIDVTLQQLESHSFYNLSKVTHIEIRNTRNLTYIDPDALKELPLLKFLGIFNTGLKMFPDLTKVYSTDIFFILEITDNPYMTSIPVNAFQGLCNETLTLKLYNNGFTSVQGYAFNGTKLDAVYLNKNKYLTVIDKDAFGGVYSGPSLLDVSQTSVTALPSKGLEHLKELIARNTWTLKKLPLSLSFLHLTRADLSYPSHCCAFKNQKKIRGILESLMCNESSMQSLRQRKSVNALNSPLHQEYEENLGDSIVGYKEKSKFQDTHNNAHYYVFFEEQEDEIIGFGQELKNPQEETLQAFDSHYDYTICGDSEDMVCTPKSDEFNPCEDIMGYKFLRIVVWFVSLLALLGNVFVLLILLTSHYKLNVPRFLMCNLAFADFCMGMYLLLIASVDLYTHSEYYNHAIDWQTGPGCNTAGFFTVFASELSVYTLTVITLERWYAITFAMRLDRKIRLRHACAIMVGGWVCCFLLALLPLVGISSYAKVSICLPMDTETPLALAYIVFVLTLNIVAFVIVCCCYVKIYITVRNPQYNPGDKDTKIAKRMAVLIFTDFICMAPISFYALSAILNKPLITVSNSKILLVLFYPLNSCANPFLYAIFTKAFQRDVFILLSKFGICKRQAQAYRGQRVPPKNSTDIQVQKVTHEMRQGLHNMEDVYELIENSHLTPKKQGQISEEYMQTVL
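cAMP rise detected as CNG-channel membrane depolarization by fluorescent dye (emission 590 nm), 30 min after compound, following 60 min dye loading containing 100 uM RO 20-1724 at room temperature. Cells: TSHR/CNG HEK 293, with parental CNG HEK 293 as control.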
Tau fil binding = qHTS Assay for Tau Filament Binding | hit rate 2% among 71,000 | Microtubule-associated protein tau (Homo sapiens), P10636 | recombinant tau filaments, thioflavin S fluorescence, 15 h; filaments grown with octadecylsulfate alongside compound | Potency, µM (highest dose often 57.1 µM);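 further: actives lower thioflavin S fluorescence by blocking filaments or displacing dye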
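Thioflavine S fluorescence (ex 450, em 510 nm) reports filaments formed from 1 uM human tau plus 30 uM ODS over 15 h at 37 C (10 mM HEPES pH 7.4, 100 mM NaCl, 5 mM DTT); compounds displacing dye or blocking filaments lower signal.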
Numbers stand for hits; i = inactive; ? = inconclusive; nt = not tested or not shown; ! = not active in a repeat; [ ] = remark or other dose. Hits are enriched below; roughly 7.4% of the tested compounds scored in any of these assays. Unless noted, the call rests on the fitted dose curve; in most records, active means well fitted curve in the direction sought with a large enough effect; inconclusive means small, poorly fitted or top-dose-only effect, or another doubt; inactive means no such curve, though single readings can be large; an effect the other way counts as inactive or inconclusive.

SMILES	ERK AVP inh	HEK293 cAMP ctrl	CRE-bla Fsk	TSHR agonist	Tau fil binding
CC(C)OC(=O)c1c(N)n(CC2CCCO2)c2nc3ccccc3nc12 (stereo not given)	i	?	10µM	?	i
O=C(O)[C@@H]1[C@H](C(=O)O)[C@]2(Cl)C(Cl)=C(Cl)[C@@]1(Cl)C2(Cl)Cl	?	i[11.4 µM]	i[7.6 µM]	i[11.4 µM]	i[11.4 µM]
CC(C)CCn1c(N)c(C(=O)OCC2CCCO2)c2nc3ccccc3nc21 (stereo not given)	i	20µM	?	?	i
O=C(O)c1ccccc1-c1c2cc(Br)c(=O)cc-2oc2[c]([Hg])c(O)c(Br)cc12	16µM!	i	i	i	i
COC(=O)C(C)Oc1cc(C)cc2oc(=O)c3c(c12)CCC3 (stereo not given)	?	?	7.9µM	?	i
O=C(Oc1ccc2ccc(OC(=O)N3CCOCC3)cc2c1)N1CCOCC1	i	?	i	?	i
CCN1C[C@]2(C)CC[C@@H](O)[C@]34[C@@H]5CC6[C@@H](OC)C[C@@](O)([C@H]5[C@@H]6O)[C@@H](C[C@@H]23)[C@H]14	i	i	i	i	i
CCCCCCC[n+]1ccc(-c2cc[n+](CCCCCCC)cc2)cc1	i	i	i	i	16µM
CN(C)[C@@H]1C(=O)C(C(N)=O)=C(O)[C@]2(O)C(=O)C3=C(O)c4c(O)cccc4[C@](C)(O)[C@H]3C[C@@H]12	i[11.5 µM]	i[11.4 µM]	i[7.6 µM]	i[11.4 µM]	i[11.4 µM]
N#CCCCC[N+]12CN3CN(CN(C3)C1)C2	i[11.5 µM]	i[11.4 µM]	i[7.6 µM]	i[11.4 µM]	i[11.4 µM]
CC1=C(O)C(=O)C=C2C1=CC=C1[C@]2(C)CC[C@@]2(C)C3C[C@](C)(C(=O)O)CC[C@@]3(C)CC[C@@]12C (stereo not given in full)	32µM	nt	nt	nt	nt
Nc1ccc(N2CCN(Cc3ccccc3Cl)CC2)c(Cl)c1	i	i	i	i	25µM
CC(C)[C@H]1C(=O)N2CCC[C@@H]2[C@]2(O)O[C@@](NC(=O)[C@H]3C=C4c5cccc6[nH]cc(c56)C[C@H]4N(C)C3)(C(C)C)C(=O)N12	nt	i	i	i	i
CCC(=O)Nc1ccc(Cl)c(Cl)c1	i	nt	nt	nt	nt
CC(C)c1ccc2c(c1)CC[C@@H]1[C@@](C)(CN)CCC[C@@]21C	nt	i	?	?	32µM
ClC1=C(Cl)C2(Cl)C3C4C=CC(C4)C3C1(Cl)C2(Cl)Cl (stereo not given)	i	i	?	i	i
COC(=O)[C@]1(C)CC[C@@]2(C)CC[C@@]3(C)C4=CCc5c(cc(O)c(O)c5C)[C@]4(C)CC[C@@]3(C)C2C1 (stereo not given in full)	i	nt	nt	nt	nt
CCNc1nc(Cl)nc(NC(C)C)n1	i	i	7.9µM	i	i
ClC1=C(Cl)C2(Cl)C3C4CC(C5OC45)C3C1(Cl)C2(Cl)Cl (stereo not given)	i	i	?	25µM	i
C[C@H](N[C@@H](C)CCc1ccccc1)[C@H](O)c1ccc(O)cc1	?	?	i	?	i
CN(C)CS/C(N)=N/[C@H](O)C(Cl)(Cl)Cl	i[11.5 µM]	i[11.4 µM]	i[7.6 µM]	i[11.4 µM]	i[11.4 µM]
CC1CC[C@@]2(OC1)O[C@@H]1[C@@H](O)[C@H]3C4CC[C@H]5C[C@@H](O[C@@H]6O[C@H](CO)[C@H](O[C@@H]7O[C@H](CO)[C@@H](O)[C@H](O[C@@H]8OC[C@@H](O)[C@H](O)[C@H]8O)[C@H]7O[C@@H]7O[C@H](CO)[C@@H](O)[C@H](O[C@@H]8O[C@H](CO)[C@@H](O)[C@H](O)[C@H]8O)[C@H]7O)[C@H](O)[C@H]6O)[C@H](O)C[C@]5(C)C4CC[C@]3(C)[C@H]1[C@@H]2C (stereo not given in full)	40µM	nt	nt	nt	nt
COc1cc2c(C(=O)N3CCN(C)CC3)c(C)n(C)c2cc1Br	i	20µM	i	?	i
Cc1ccc(NC(=[OH+])c2cc3ccccc3cc2O)c(C)c1.Cc1ccc(NC(=[OH+])c2cc3ccccc3cc2O)c(C)c1.[Ni]	i[11.5 µM]	i[11.4 µM]	i[7.6 µM]	i[11.4 µM]	i[11.4 µM]
O=S(=O)(O)/C(=C\c1ccccc1)c1ccccc1 (tested in a mixture with another compound)	i[11.5 µM]	i[11.4 µM]	4µM	i[11.4 µM]	i[11.4 µM]
SMILES	ERK AVP inh	HEK293 cAMP ctrl	CRE-bla Fsk	TSHR agonist	Tau fil binding
[O]=[Cr](=[O])([OH])[O][Cr](=[O])(=[O])[OH]	i	i	?	?	1.3µM!
CC(C)C[C@H](NP(=O)(O)O[C@@H]1O[C@@H](C)[C@@H](O)[C@@H](O)[C@H]1O)C(=O)N[C@@H](Cc1c[nH]c2ccccc12)C(=O)O	i	i	i	i	i
CC[C@H](CO)NC(=O)[C@H]1C=C2c3cccc4[nH]cc(c34)C[C@H]2N(C)C1	nt	i	?	i	i
CCN(CC)c1ncnc2c1ncn2[C@@H]1O[C@@H](COP(=O)(O)OP(=O)(O)C(Br)(Br)P(=O)(O)O)[C@H](O)[C@@H]1O	i	i	i	i	i
COC(=O)C(C)Oc1cc(C)cc2oc(=O)c3c(c12)CCCC3 (stereo not given)	i	i	?	nt	i
CN(C(=O)Cc1ccccc1)[C@H](CN1CCCC1)c1ccccc1	i	32µM	i	?	?
COc1ccccc1N1CCN(Cc2ccccc2Cl)CC1	nt	i	nt	i	nt
COc1cc2c(cc1OC)-c1c(O)c(OC)cc3c1[C@@H](C2)N(C)CC3	nt	i	?	i	32µM
O=C1Nc2ccccc2C2(CCN(CCc3ccc(C(F)(F)F)cc3)CC2)O1	16µM	?	nt	?	nt
COc1cccc(N2CCN(Cc3cccc(Cl)c3)CC2)c1	i	i	i	25µM	?
C[C@@H](Cc1ccc2c(c1)OC(C(=O)O)(C(=O)O)O2)NC[C@H](O)c1cccc(Cl)c1	i	i	i	nt	i
COc1cccc(N2CCN(Cc3ccc(Cl)cc3)CC2)c1	i	i	i	i	i
NCCc1ccc(S(=O)(=O)O)cc1[N+](=O)[O-]	i[11.5 µM]	i[11.4 µM]	i[7.6 µM]	i[11.4 µM]	i[11.4 µM]
CN(C(=O)Cc1ccc(Cl)c(Cl)c1)[C@H](CN1CCCC1)c1ccccc1	i	32µM	?	?	i
C[C@H]1CC[C@@H]2[C@@H](C)[C@H]3[C@H](C[C@H]4[C@@H]5CC=C6CC(O[C@@H]7O[C@H](CO)[C@H](O)[C@H](O[C@@H]8O[C@H](CO)[C@@H](O)[C@H](O)[C@H]8O)[C@H]7O[C@H]7O[C@@H](C)[C@H](O)[C@@H](O)[C@H]7O)CC[C@]6(C)[C@H]5CC[C@]34C)N2C1 (stereo not given in full)	i	i	i	i	i
Oc1c(Cl)c(Cl)c(Cl)c(Cl)c1Cl	i	32µM	?	?	nt
COC(=O)c1c(C)oc2ccc(OC(=O)N3CCOCC3)cc12	i	i	i	25µM	i
